The values below come from PubChem BioAssay (NCI).

Some test systems named below: NCI-H23 lung; NCI-H226 lung; NCI-H322M lung; HOP-62 NSCLC; NCI-H460 lung; HOP-92 NSCLC; 786-0 renal; COLO 205 colon; DU-145 prostate; K-562 leukemia; MALME-3M melanoma; MDA-MB-231 breast; SF-268 CNS; SF-295 CNS; SF-539 CNS; UACC-257 melanoma; M14 melanoma; A549/ATCC NSCLC; NCI-H522 lung; RXF 393 renal.
Experiment in all cases: NCI-60 one-dose screen, 48 h (100 = growth as untreated, 0 = no growth, -100 = all killed)
Conditions in all cases: 10 µM unless noted

This is part of a sample that, as a whole, favours compounds with a hit. Of some 83,000 tested, about 20% had one in any assay.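 Interpretation: 100, growth as untreated; towards 0, rising growth inhibition; 0, no net growth; 0 to -100, cell death. Compounds scoring below 10 were considered active.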 Values without a mark were called inactive. The source made the active and inactive calls.

In the case of `COc1ccc(Cl)cc1NC(=O)c1c(NC(=O)C(F)(F)C(F)(F)F)sc2c1CCCCC2`, the growth in the test with NCI-H23 lung was -5.14% (active); in the test on NCI-H226 lung, -5.37% (active); with NCI-H322M lung, 12%; in the test on HOP-62 NSCLC, -14.6% (active); in the test with NCI-H460 lung, 3.45% (active); in the test on HOP-92 NSCLC, -32.7% (active). The growth was -13.8% (active) with 786-0 renal; -32.9% (active) in the test on COLO 205 colon; 19.3% in the test with DU-145 prostate; 17.6% with K-562 leukemia; -24.5% (active) in the test with MALME-3M melanoma; -18.6% (active) in the test on MDA-MB-231 breast. The growth in the test on SF-268 CNS is 6.13% (active); in the test on SF-295 CNS it was -25.2% (active); in the test with SF-539 CNS, 4.26% (active); with UACC-257 melanoma, -16.5% (active); with M14 melanoma it was 0.83% (active).

Take `COc1ccc(/C=C/C(=O)c2ccc(Nc3ncnc4ccccc34)cc2)cc1OC`: the growth with NCI-H23 lung was 73.3%; in the test on NCI-H226 lung it was 104%; in the test with NCI-H322M lung, 92.4%; with HOP-62 NSCLC it was 92.8%; in the test with NCI-H460 lung, 83.8%; in the test on HOP-92 NSCLC, 74%. Moreover, the growth in the test with A549/ATCC NSCLC is 68.3%; with 786-0 renal, 79.2%; in the test with COLO 205 colon, 109%; in the test on DU-145 prostate it was 83.1%; in the test on MALME-3M melanoma, 101%; in the test on MDA-MB-231 breast it was 72.1%. In addition, the growth in the test with SF-268 CNS is 68.1%; in the test with SF-295 CNS, 79.6%; in the test with SF-539 CNS it was 98.1%; in the test with UACC-257 melanoma, 98.6%; in the test with M14 melanoma, 64.7%.

For `CCN1C(=O)N(CC)C2NC(SC)=NC21` (stereo unspecified), the growth is 98% in the test with NCI-H23 lung; 94.3% in the test with NCI-H226 lung; 92.3% with NCI-H322M lung; 91.8% in the test on HOP-62 NSCLC; 103% in the test with NCI-H460 lung; 108% in the test with HOP-92 NSCLC. Also, the growth in the test on NCI-H522 lung is 102%; in the test with 786-0 renal, 102%; in the test with COLO 205 colon it was 103%; with DU-145 prostate, 111%; in the test on K-562 leukemia, 104%; with MALME-3M melanoma it was 95%. Moreover, the growth was 103% with MDA-MB-231 breast; 95.3% with SF-268 CNS; 101% in the test with SF-295 CNS; 98.7% in the test on SF-539 CNS; 97.8% in the test with UACC-257 melanoma; 100% in the test with M14 melanoma.

With `Cc1ccccc1C(c1ccccc1)c1ccccc1C`, the growth with NCI-H23 lung is 94.4%; with NCI-H226 lung, 22.1%; in the test with NCI-H322M lung it was 90.9%; in the test on HOP-62 NSCLC, 69.5%; with NCI-H460 lung it was 101%; in the test with HOP-92 NSCLC, 79.7%. Further, the growth with A549/ATCC NSCLC is 73.6%; in the test on 786-0 renal, 98.8%; in the test on COLO 205 colon it was 105%; in the test on DU-145 prostate, 117%; in the test with K-562 leukemia it was 105%; with MALME-3M melanoma, 109%. The growth in the test with MDA-MB-231 breast is 104%; in the test with SF-268 CNS it was 99.7%; in the test on SF-295 CNS, 97.7%; in the test on SF-539 CNS it was 106%; in the test with UACC-257 melanoma it was 71.3%; with M14 melanoma, 80.3%.

Take `O=C1c2cccnc2C(=O)c2nc3cc(N4CCN(C5CC5)CC4)ccc3nc21`: the growth in the test on NCI-H23 lung was -56.5% (active); with NCI-H226 lung, -49.1% (active); with NCI-H322M lung, -96.7% (active); in the test on HOP-62 NSCLC, -56.6% (active); in the test with NCI-H460 lung, -54.1% (active); with HOP-92 NSCLC it was 62.5%. In addition, the growth is -50.5% (active) in the test with NCI-H522 lung; 28.1% in the test with 786-0 renal; -68.3% (active) in the test with COLO 205 colon; -75.9% (active) with DU-145 prostate; 0.866% (active) in the test on K-562 leukemia; -100% (active) in the test with MALME-3M melanoma. Further, the growth in the test on MDA-MB-231 breast is 15.1%; with SF-268 CNS, 12.5%; in the test on SF-295 CNS it was -88.9% (active); in the test on SF-539 CNS it was -99.4% (active); in the test on UACC-257 melanoma, -84.5% (active); with M14 melanoma, -91.2% (active).

Regarding `CN(C)Cc1c(-c2ccccc2)[nH]c2ccccc12`, the growth was 88.7% with NCI-H23 lung; 106% in the test with NCI-H226 lung; 114% with NCI-H322M lung; 80.3% in the test with HOP-62 NSCLC; 99.5% in the test on NCI-H460 lung; 96.4% in the test with HOP-92 NSCLC. Moreover, the growth in the test with NCI-H522 lung was 82.5%; in the test with 786-0 renal, 90%; in the test on COLO 205 colon it was 107%; in the test with DU-145 prostate, 113%; in the test with K-562 leukemia, 107%; in the test with MALME-3M melanoma, 128%. Further, the growth is 102% in the test with MDA-MB-231 breast; 92.1% with SF-268 CNS; 92.7% with SF-295 CNS; 106% with SF-539 CNS; 99.3% in the test with UACC-257 melanoma; 82.6% in the test with M14 melanoma.

With `COc1cc(-c2nc3occn3c2-c2ccnc(NCCNS(=O)(=O)c3ccc(Cl)cc3)n2)ccc1F`, the growth is 92.2% in the test with NCI-H23 lung; 73.2% in the test with NCI-H226 lung; 91.6% with NCI-H322M lung; 93.3% in the test on HOP-62 NSCLC; 88.8% in the test with NCI-H460 lung; 78.5% in the test with HOP-92 NSCLC. For the same compound, the growth with A549/ATCC NSCLC was 82%; with 786-0 renal it was 84.9%; in the test on COLO 205 colon, 86.5%; in the test with DU-145 prostate, 89.8%; in the test with K-562 leukemia, 58.9%; in the test on MALME-3M melanoma, 80.1%. The growth in the test with MDA-MB-231 breast is 78.3%; in the test with SF-268 CNS, 68.4%; in the test with SF-295 CNS, 88.6%; in the test with SF-539 CNS, 85.4%; in the test on UACC-257 melanoma, 90.2%; in the test with M14 melanoma, 86%.

On to `Fc1ccc(C2CC(c3cccc(Nc4ccncc4)c3)=NN2c2ccc(Cl)cc2)cc1` (stereo unspecified), for which the growth in the test with NCI-H23 lung is 88.6%; in the test on NCI-H226 lung, 91.4%; with NCI-H322M lung, 78%; in the test with HOP-62 NSCLC it was 64.9%; in the test with NCI-H460 lung, -53.9% (active); in the test on HOP-92 NSCLC, 52.2%. Further, the growth with A549/ATCC NSCLC is 52.6%; in the test on 786-0 renal, 104%; with COLO 205 colon it was -59.8% (active); with DU-145 prostate, 52%; in the test on K-562 leukemia, 1.22% (active); in the test with MALME-3M melanoma it was 33.1%. In addition, the growth was 60.7% with MDA-MB-231 breast; 77.9% in the test on SF-268 CNS; 66.5% in the test on SF-295 CNS; 84.1% in the test with SF-539 CNS; 80.8% with UACC-257 melanoma; 101% in the test on M14 melanoma.

Turning to `N#Cc1c(Nc2ccccc2)nn2cc(-c3nc4ccccc4s3)c(N)nc12`, the growth in the test with NCI-H23 lung is 60.3%; in the test on NCI-H226 lung, 65.6%; in the test with NCI-H322M lung, 86.2%; with HOP-62 NSCLC it was 92.9%; in the test with NCI-H460 lung, 61.8%; in the test on HOP-92 NSCLC, 80.6%. Also, the growth was 80.6% in the test with A549/ATCC NSCLC; 76.3% in the test with 786-0 renal; 114% in the test with COLO 205 colon; 66% with DU-145 prostate; 74.8% with K-562 leukemia; 40.4% in the test on MALME-3M melanoma. Further, the growth in the test with MDA-MB-231 breast was 72.5%; with RXF 393 renal it was 87.8%; in the test on SF-268 CNS, 70%; in the test with SF-295 CNS, 99%; in the test with SF-539 CNS it was 58%; in the test on UACC-257 melanoma, 83.7%. In addition, the growth in the test on M14 melanoma was 58.8%.
